According to PubChem BioAssay AID720728 (Molecular Libraries Program, Specialized Chemistry Center, …, 2013):
Calls of active or inactive are those of the source. No rule for the calls is given here.

Test: mitochondrial permeability transition pore blockers, isolated mitochondria – biochemical, dry powder samples, uHTS hits, dose response (AID 720728)
Conditions: calcium retention capacity

SMILES	CRC/CRC0 ratio at 50 uM (fold over control, higher = inhibition)
C=CCNCCOc1ccc(C(C)(C)c2ccccc2)cc1	1.95 fold (active)
CCOC(=O)N1CCN(S(=O)(=O)c2ccc(C(=O)N(CCCN(C)C)c3nc4c(C)c(C)ccc4s3)cc2)CC1	1.51 fold (active)
C=CCNCCOCCOc1ccc(Cl)cc1C(C)(C)C	1.81 fold (active)
Cc1ccc2nc(N(CCN(C)C)C(=O)/C=C/c3cccs3)sc2c1	1.28 fold (active)
COC(=O)c1c(NC(=O)C2CCCCC2)sc2c1CC(C)(C)NC2(C)C	2.05 fold (active)
COc1ccc(C)c2sc(N(CCCN(C)C)C(=O)CS(=O)(=O)c3ccc(F)cc3)nc12	1.4 fold (active)
CCN(CC)c1ccc(NC(=O)c2cc(Cl)ccc2OC)cc1	0.622 fold (active)
N#Cc1c(NCCN)nc(-c2ccco2)c2c1CCCC2	1.81 fold (active)
O=C(CC1NCCc2ccccc21)Nc1ccc(Cl)cc1 (stereo unspecified)	1.65 fold (active)
CC(C)(C)c1ccccc1OCCCCCNCCO	1.82 fold (active)
COc1ccc(-n2cc(CNC3CCN(C)CC3)c(-c3cccc(F)c3)n2)cc1	1.5 fold (active)
Cc1cc(C)c2nc(N(CCCN(C)C)C(=O)c3ccc(S(=O)(=O)N4CCCCCC4)cc3)sc2c1	1.57 fold (active)
CC1CCCN(CCC(=O)c2ccc(Br)cc2)C1 (stereo unspecified)	2.73 fold (active)
COc1cc(CNCCO)cc(Cl)c1OCc1ccccc1Cl	1.81 fold (active)
CNCCC=C1c2ccccc2CCc2ccccc21	1.66 fold (active)
Cc1cc(C)c2nc(N(CCCN(C)C)C(=O)C3=COCCO3)sc2c1	1.4 fold (active)
CN1CCC[C@@H]1CCO[C@](C)(c1ccccc1)c1ccc(Cl)cc1	1.81 fold (active)
CCN(CC)CCCN=Cc1c(O)n(Cc2ccccc2)c(=O)c2ccccc12	1.3 fold (active)
CNCCCC12CCC(c3ccccc31)c1ccccc12	1.82 fold (active)
COCCCNCCCOc1ccc(Cl)cc1C(C)(C)C	2.13 fold (active)
COc1ccc(Cl)cc1C(=O)Nc1ccc(CN2CCCCC2)cc1	2.57 fold (active)
C=CCNCCCOc1ccc(C)cc1Br	1.53 fold (active)
COc1cc(NC(=O)c2cc(-c3cccc(O)c3)on2)cc(OC)c1OC	1.93 fold (active)
Cc1ccc2nc(N(CCCN(C)C)C(=O)CCc3ccccc3)sc2c1	1.61 fold (active)
N=c1sccn1CC(=O)Nc1cccc(Oc2ccccc2)c1	1.91 fold (active)
CN(C)CCCN1c2ccccc2Sc2ccc(Cl)cc21	1.97 fold (active)
